Screening results: PubChem, National Center for Advancing Translational Sciences (NCATS)
In the library only some 21% were active in any assay of this set; here they are far more common.
Shiga toxin inh = inhibitors of Shiga toxin in Vero cells; Vero cells, Shiga toxin protein synthesis inhibition reporter; inhibition, % at 38.7 µM; 9.2% of 290,000 active; in the data active means inhibition mostly above about 28%, no sharp cut-off; inactive means mostly below about 43%; further: 0% is about no effect
Pf growth 48h = inhibits P. falciparum growth in the first generation, 48 h; P. falciparum luciferase growth in erythrocytes, 48 h; Potency, µM (titrated, usually from 28.7 µM), without a hit: top-dose activity change, negative = inhibition, most hits filed as inhibitors; 5.9% of 310,000 active; further: potency means the concentration at half of the fitted maximal effect; on the % scale 0 is the no-effect control and ±100 the full control effect
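Luciferase-expressing P. falciparum in infected erythrocytes (2% hematocrit, 0.1% parasitemia final) in RPMI 1640/0.5% Albumax were exposed to compound for 48 hours at 37 C, 5% CO2; growth read as luminescence.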
NS1 inh = influenza NS1 inhibition; Potency, µM (highest dose often 46.1 µM), for inactives: at the highest dose activity, positive = more growth; 0.4% of 270,000 active; calls by dose curve; further: potency means the concentration at half of the fitted maximal effect; actives are rising curves; nearly all actives have a fitted effect of over 50% in size
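Read-out: OD600 growth recovery of NS1-expressing budding yeast. Cells grown overnight at 30C in -URA glucose medium, washed, resuspended and diluted 1:100 in 2% galactose assay medium, pH 6.0. Same strain lacking NS1 served as positive control.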
Pf growth 96h = P. falciparum growth inhibition at 96 hours. Potency, µM (top dose mostly 28.7 µM), without a hit: at the top dose activity change, negative = inhibition, usual class: inhibitors. AID 504834. P. falciparum luciferase reporter growth, 96 h. 6.9% of 320,000 active; further: potency means the concentration at half of the fitted maximal effect; on the % scale 0 is the no-effect control and ±100 the full control effect
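Luminescence readout: decreased luciferase signal marks inhibited growth of reporter-expressing P. falciparum in infected red cells (2% hematocrit, 0.05% parasitemia final), exposed to compound two generations (96 h, 37 C, 5% CO2).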
Cycloheximide cs = affects cycloheximide protein synthesis inhibition readout, counter-screen; 12% of 300,000 active; AID 2314; cell reporter, cycloheximide protein synthesis inhibition counterscreen; max response, %; in the data active means max response mostly above about 13%, no sharp cut-off; inactive means mostly below about 14%; further: read at 38.3 µM for the half of the compounds with a filed dose; 0% is about no effect
An asterisk follows results filed as active; i = inactive; ? = inconclusive; nt = no result shown; [ ] = dose if it differs, or a comment. Unless noted, the call rests on the fitted dose curve; in most records, active means well fitted inhibition curve with a large enough effect; inconclusive means small, poorly fitted or top-dose-only effect, or another doubt; inactive means no such curve, though single readings can be large or run the other way.

SMILES	Shiga toxin inh	Pf growth 48h	NS1 inh	Pf growth 96h	Cycloheximide cs
Cc1ccc(C)c(OCCn2cc(/C=C(\C#N)C(=O)NCc3cccs3)c3ccccc32)c1	2	4.7µM*	9%	3.3µM*	-2
Oc1ccc(CCc2n[nH]c(=S)n2-c2ccc(F)cc2)cc1	-4	-5%	-2%	-1%	1
CC1(C)CC(=O)C2=C(C1)OC(N)=C(C#N)C2c1ccccc1OC(=O)N1CCOCC1 (configuration not stated)	-4	-10%	1%	5.9µM*	-4
Cc1cccc(Nc2nc(N)nc(CN3CCN(c4ccc(F)cc4)CC3)n2)c1	-3	?	-14%	10µM*	-2
O=C(CCNc1ccc(F)c(Cl)c1)c1ccco1	7	-3%	-12%	?	10
O=C(CNS(=O)(=O)c1cccs1)Nc1ccc2c(c1)OCCO2	90*	65%	6%	-15%	43*
COc1ccc(C(=O)N/N=C/c2ccc(SC)cc2)cc1	38	4%	0%	?	19*
COc1cccc(Nc2c(Nc3cccc(OC)c3)c(=O)c2=O)c1	3	?	2%	?	-2
COc1ccc(CNC(=O)Nc2cccc(C)c2)cc1	78	125%	-12%	15%	22*
COc1ccc(NC(=O)C(c2cc3c(cc2[N+](=O)[O-])OCO3)N(C)c2ccccc2)cc1 (configuration not stated)	47	6%	-5%	-36%	19*
Cc1cc2nc(-c3ccc(SCC(=O)Nc4ccc(S(=O)(=O)N5CCCC5)cc4)nc3)[nH]c2cc1C	81*	?	?	?	36*
O=C(CN1CCN(c2ccccn2)CC1)Nc1ccccc1F	6	-2%	-1%	?	5
NC(=O)NC(=O)C(Nc1ccc(N2CCCCC2)cc1)c1ccccc1 (configuration not stated)	121*	101%	-6%	131%	51*
CCc1ccccc1NC(=O)CSc1ccsc1[N+](=O)[O-]	10	-10%	9%	2.3µM*	4
O=C(/C=C\c1ccco1)Nc1ccc(N2CCN(C(=O)c3ccccc3)CC2)cc1	5	?	14%	5.9µM*	-3
Cc1ccc(C(=O)CSC2=C(C#N)C(c3ccco3)C3=C(CCCC3=O)N2)cc1 (configuration not stated)	-18	?	16%	-24%	18*
Cc1ccc(C)c(S(=O)(=O)N2CCN(C(=O)CCc3nc4ccccc4c(=O)[nH]3)CC2)c1	nt	?	nt	10µM*	nt
CC(NC(=O)c1ccc(N(C)C)cc1)c1ccc(F)cc1 (configuration not stated)	-14	?	nt	-44%[5.75 µM]	1
COc1ccc(-c2noc(CCC(=O)NCC3CCCO3)n2)cc1OC (configuration not stated)	17	24%	-5%	36%	11
Cc1cnc(C(=O)Nc2nnc(C3CC3)s2)cn1	23	27%	-4%	46%	32*
O=c1[nH]cccc1-c1nc2ccccc2n1Cc1ccc(F)cc1	18	9%	4%	24%	7
O=C(Nc1cc(C(F)(F)F)cc(C(F)(F)F)c1)Nc1cnn(-c2ccc([N+](=O)[O-])cc2)c1C(F)(F)F	5	1.9µM*	1%	?	1
O=C(CCC(=O)c1cccs1)OCC(=O)N1CCN(C(=O)c2ccco2)CC1	-9	-1%	-7%	3%	11
Cc1ccc(CNc2cnccn2)cc1	27*	5%	-6%	-5%	12
O=C(/C=C/c1ccccc1)Nc1ccc(N2CCCCC2)cc1	31	8%	9%	-5%	26*
SMILES	Shiga toxin inh	Pf growth 48h	NS1 inh	Pf growth 96h	Cycloheximide cs
Cc1cc(C)n2cc(CSc3nc4ccccc4s3)nc2n1	40*	108%	-4%	-25%	36*
N/C(=N\OC(=O)c1cc([N+](=O)[O-])ccc1Cl)c1cccnc1	21	13%	-3%	1%	-2
COc1ccc(NS(=O)(=O)c2cc(NC(=O)c3cccnc3Cl)ccc2N2CCCC2)cc1	-6	?	15%	?	-3
O=C(Cn1cc([N+](=O)[O-])cn1)Nc1nccs1	-14	24%	-3%	25%	-1
O=C(CCc1nnc(Cc2c[nH]c3ccccc23)o1)NCC1CC12CCCCC2 (configuration not stated)	3	?	1%	?	5
COc1ccccc1CNC(=O)C(=O)NCCC1CCCCN1S(=O)(=O)c1ccc(C)cc1 (configuration not stated)	nt	12µM*	nt	?	nt
CCCc1nc2oc3c(NCCN(C)C)ncnc3c2c2c1CCCC2	-14	13µM*	-2%	?	-6
CCn1cc(C(=O)NCCCN2CCCC(C)C2)c(=O)c2cc(S(=O)(=O)N(C)C3CCCCC3)ccc21 (configuration not stated)	-9	?	0%	12µM*	-5
COc1ccc(C(C)=O)cc1CC(=O)Nc1cccc(S(=O)(=O)N2CCOCC2)c1	nt	13µM*	nt	7.4µM*	nt
Cc1ccc(C2CC(c3ccco3)n3ncnc3N2)cc1 (configuration not stated)	-19	nt	-1%	-1%	-2
Cc1cccc(-n2c(=S)[nH]c3nc4c(cc3c2=O)COC(C)(C)C4)c1	10	?	-1%	?	-2
CCC(C)(C)n1nnnc1C(c1ccc2ncccc2c1)N1CCN(Cc2ccc3c(c2)OCO3)CC1 (configuration not stated)	11	-18%	-2%	168%	-1
COc1ccc(-c2cc(C(F)F)nn2-c2ccc(S(N)(=O)=O)cc2)cc1F	nt	0%	nt	4%	nt
COc1cc(/C=C2\CC(C(C)(C)C)C/C(=C\c3cc(OC)c(OC)c(OC)c3)C2=O)cc(OC)c1OC (configuration not stated)	34	?	-1%	?	9
COc1cccc(-c2cc(C(=O)N3CCN(C(c4ccccc4)c4ccccc4)CC3)no2)c1	22	8.3µM*	6%	1.5µM*	21
CCOC(=O)CC(=O)c1sc2c(c1N)c(=O)[nH]c(=O)n2-c1ccc(OC)cc1	-4	?	9%	5.2µM*	-1
CC(NC(=S)NC1CCCCC1)c1ccccc1 (configuration not stated)	nt	?	-53%	38%	2
CSc1ccc(CN(C)C(=O)CN2C(=O)NC3(CCCC3)C2=O)cc1	nt	-20%	nt	25%	nt
O=C(Oc1ccc(-c2cnc3ccccc3n2)cc1)c1ccco1	64	171%	6%	nt	23*
COc1ccc(NC(=O)C(NC(=O)CC2NC(=O)NC2=O)c2ccccc2)cc1 (configuration not stated)	-13	26%	12%	-14%	-1
COc1ccc(NC(=O)c2ccccc2NC(=O)NC2CCCCC2)cc1	29	59%	4%	6%	11
C=CCN(CC=C)C(=O)CCc1nnc(CCc2c[nH]c3ccccc23)o1	35	-3%	-1%	1%	21*
Cc1cc(Cl)ccc1C(=O)C1CCCN(C(=O)c2cnn(C(C)C)c2)C1 (configuration not stated)	19	?	-4%	?	8
Cc1ccccc1NC(=O)CSc1nnc(NC(=O)C2CC2)s1	-4	3%	-4%	5%	-2
O=[N+]([O-])c1cc(CN2CCN(c3ccccc3)CC2)c(O)c2ncccc12	-9	?	4%	-18%	-1
Cc1ccc(CC(=O)O/N=C(\N)c2ccncc2)cc1	60	-10%	-16%	10%	30*
CC1CC(C)CN(C(=S)NC2CCCCC2)C1 (configuration not stated)	14	?	-17%	?	-2
